Several values for one entry are separate records, joined by “and”; a condition that tells them apart may be missing. Equal entries are not always repeated. Inconclusive results are not listed. Where a structure was tested more than once in an assay, its records may differ in their call. Activity calls are given as the source filed them. The calls were made as follows: active = hit-call score of the fitted dose curve at least 0.9, where 1 is the maximum; inconclusive = response in the unintended direction; inactive = score below 0.9.
What was measured:
[1] = LTEA_HepaRG_LDH_cytotoxicity: Cytotoxicity Assessment in the Life Technologies and Expression Analysis (LTEA) Assay (AID 2283563);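 as to AC50: LDH activity released into spent culture medium as a marker of cell death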
Method in brief: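 Human HepaRG hepatic cells are treated with test chemicals for 48 h at up to 100 uM in 0.5% DMSO. Cytotoxicity is scored from medium LDH against the vehicle control.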

[2] = ATG_XTT_Cytotoxicity: Cytotoxicity Assessment in the Attagene TRANS-FACTORIAL HepG2 Assay (AID 2283584);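 as to AC50: XTT signal for cell number as viability in transfected HepG2 cells; cells exposed to compound for 24 h before reading; active means loss of viability signal versus DMSO baseline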
Method in brief: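 Transfect HepG2 with GAL4-UAS reporter units, dose compound, incubate 24 h, then measure viable cell number by XTT. Fit concentration response against DMSO baseline.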

[3] = TOX21_p53_BLA_p2_viability: Viability Assessment in the Tox21 HCT-116 p53 Agonism Beta-lactamase Assay, Phase 2 (AID 2283591);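 also: compound exposure lasted 16 h at 37 °C; actives lower the ATP signal meaning cytotoxicity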
Method in brief: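 Cytotoxicity readout: CellTiter-Glo ATP luminescence, 30 min at room temperature, after the beta-lactamase read. Cells were HCT116 exposed 16 h at 37C to compounds pin-transferred at 217-fold dilution from DMSO stocks.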

[4] = target: Cellular tumor antigen p53 (Homo sapiens) (UniProt P04637); assay: TOX21_p53_BLA_p2_ratio: Tox21 HCT-116 p53 Agonism Beta-lactamase Assay, Ratio, Phase 2 (AID 2283592)
Method in brief: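 Cleaved-to-uncleaved substrate ratio (460 vs 530 nm) measured in HCT116 cells with an inducible beta-lactamase reporter linked to p53 activity. Compounds incubated 16 h at 37C before 2 h room-temperature CCF4-AM loading.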

[5] = target: Cellular tumor antigen p53 (Homo sapiens) (UniProt P04637); assay: TOX21_p53_BLA_p3_ratio: Tox21 HCT-116 p53 Agonism Beta-lactamase Assay, Ratio, Phase 3 (AID 2283596)
Method in brief: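 Cells were seeded at 4000/well, rested 5 h at 37C, then dosed with DMSO compound solutions (217-fold dilution) for 16 h. CCF4-AM substrate was loaded for 2 h at room temperature, and the 460/530 nm emission ratio was fitted for gain of signal versus DMSO.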

[6] = TOX21_p53_BLA_p4_viability: Viability Assessment in the Tox21 HCT-116 p53 Agonism Beta-lactamase Assay, Phase 4 (AID 2283597);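 also: hits lower the luminescence signal meaning cytotoxicity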
Method in brief: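 Viability is taken as cellular ATP: after 16 h compound exposure of HCT116 cells and a 2 h room-temperature CCF4-AM substrate step, CellTiter-Glo reagent is added and luminescence is measured 30 min later.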

[7] = target: Cellular tumor antigen p53 (Homo sapiens) (UniProt P04637); assay: TOX21_p53_BLA_p5_ratio: Tox21 HCT-116 p53 Agonism Beta-lactamase Assay, Ratio, Phase 5 (AID 2283599)
Method in brief: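 Beta-lactamase reporter ratio (blue 460 nm over green 530 nm, 405 nm excitation) after 2 h CCF4-AM loading, in HCT-116 cells exposed 16 h at 37 C to compounds pinned at 217-fold dilution. Increases relative to DMSO baseline scored.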

[8] = TOX21_p53_BLA_p5_viability: Viability Assessment in the Tox21 HCT-116 p53 Agonism Beta-lactamase Assay, Phase 5 (AID 2283600)
Method in brief: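 Viability is taken from cellular ATP content, measured by luciferase luminescence in the same wells after the beta-lactamase ratio read. Cells are seeded at 4000 per well and exposed to DMSO-dissolved compounds, diluted 217-fold, for 16 h.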

[9] = target: Cellular tumor antigen p53 (Homo sapiens) (UniProt P04637); assay: TOX21_p53_BLA_p4_ratio: Tox21 HCT-116 p53 Agonism Beta-lactamase Assay, Ratio, Phase 4 (AID 2283601)
Method in brief: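 Signal is the blue/green (460nm/530nm) ratio of cleaved versus uncleaved CCF4-AM substrate, read after 2 h substrate loading. Cells were HCT116 carrying the p53-responsive beta-lactamase reporter, dosed 16 h at 37C, 5% CO2; CellTiter-Glo measured in parallel.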

[10] = Tanguay_ZF_120hpf_MORT_legacy: (Legacy) Oregon State University Tanguay Lab 120 Hour Post-fertilization zebrafish Assay for Mortality (AID 2283633);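 as to AC50: fitted as increase in binary mortality versus DMSO negative control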
Method in brief: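 Mortality endpoint from a multiplexed whole-embryo zebrafish screen. Dechorionated wild-type embryos received compound at 6 hpf and remained under static exposure at 28C until 120 hpf, with death noted as a present/absent call.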

[11] = Tanguay_ZF_120hpf_YSE_legacy: (Legacy) Oregon State University Tanguay Lab 120 Hour Post-fertilization zebrafish Assay for Yolk Sac Edema (AID 2283634);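 as to AC50: actives raise the incidence of yolk sac edema above the DMSO baseline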
Method in brief: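 Readout: presence or absence of yolk sac edema at 120 hpf, fitted upward against DMSO controls. Exposure ran statically from 6 hpf in dechorionated embryos kept at 28C.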

[12] = Tanguay_ZF_120hpf_AXIS_legacy: (Legacy) Oregon State University Tanguay Lab 120 Hour Post-fertilization zebrafish Assay for Body Axis Malformation (AID 2283635)
Method in brief: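 Static 6–120 hpf chemical exposure of dechorionated wild-type 5D zebrafish, one per well at 28C; morphology endpoint scored binary at 120 hpf relative to DMSO control.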

[13] = Tanguay_ZF_120hpf_EYE_legacy: (Legacy) Oregon State University Tanguay Lab 120 Hour Post-fertilization zebrafish Assay for Eye Malformation (AID 2283636);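 also: binary presence or absence of eye malformation scored by brightfield in 120 hpf larvae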
Method in brief: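 Binary brightfield scoring of eye defects at 120 hpf after static exposure from 6 hpf of single pronase-dechorionated wild-type embryos (28C, 0.64% DMSO). Non-mortality endpoints omitted where embryos died; fit vs DMSO.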

[14] = Tanguay_ZF_120hpf_SNOU_legacy: (Legacy) Oregon State University Tanguay Lab 120 Hour Post-fertilization zebrafish Assay for Snout Malformation (AID 2283637)
Method in brief: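 Binary snout-malformation call at 120 hpf in wild-type 5D embryos, chorion removed by pronase, under static exposure from 6 hpf at 28C (0.64% DMSO). Embryos dying by 24 or 120 hpf excluded.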

[15] = Tanguay_ZF_120hpf_JAW_legacy: (Legacy) Oregon State University Tanguay Lab 120 Hour Post-fertilization zebrafish Assay for Jaw Malformation (AID 2283638)
Method in brief: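 Static waterborne exposure of dechorionated wild-type (Tropical 5D) zebrafish from 6 to 120 hpf at 28C, 0.64% DMSO vehicle; 5uM trimethyltin chloride served as positive control. Jaw morphology recorded as binary at 120 hpf.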

[16] = Tanguay_ZF_120hpf_OTIC_legacy: (Legacy) Oregon State University Tanguay Lab 120 Hour Post-fertilization zebrafish Assay for Otic Vesicle Malformation (AID 2283639)
Method in brief: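 Binary scoring of otic vesicle defects at 120 hpf in zebrafish (Tropical 5D) held under static exposure at 28C, sealed and shaded, with final DMSO 0.64%. Embryos dying by 24 or 120 hpf excluded; fitted positively against DMSO.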

[17] = Tanguay_ZF_120hpf_PE_legacy: (Legacy) Oregon State University Tanguay Lab 120 Hour Post-fertilization zebrafish Assay for Pericardial Edema (AID 2283640);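 as to AC50: potency for increased incidence of pericardial edema versus DMSO baseline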
Method in brief: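 Read-out is the presence or absence of pericardial edema at 120 hpf under brightfield, with gain of signal fitted against DMSO controls. Larvae (5D wild-type) were statically exposed at 28C with 0.64% final DMSO.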

[18] = Tanguay_ZF_120hpf_BRAI_legacy: (Legacy) Oregon State University Tanguay Lab 120 Hour Post-fertilization zebrafish Assay for Brain Malformation (AID 2283641)
Method in brief: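 Brain malformation in Tropical 5D zebrafish was recorded as a binary endpoint after static compound exposure from early development to 120 hpf at 28C. Activity was analysed against DMSO as negative control.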

[19] = Tanguay_ZF_120hpf_SOMI_legacy: (Legacy) Oregon State University Tanguay Lab 120 Hour Post-fertilization zebrafish Assay for Somite Malformation (AID 2283647)
Method in brief: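 5D WT zebrafish; chorion removed 4 hpf; 1 embryo/well from 6 hpf; static exposure to 120 hpf, 28C, 0.64% DMSO final. Endpoint: somite malformation, binary, brightfield. Mortality excluded.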

[20] = TOX21_p53_BLA_p3_viability: Viability Assessment in the Tox21 HCT-116 p53 Agonism Beta-lactamase Assay, Phase 3 (AID 2283593);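 also: cells exposed to compound for 16 h before reading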
Method in brief: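 Cellular ATP was quantified by CellTiter-Glo luminescence, read after 30 min at room temperature. Beforehand, HCT116 cells (4000/well) received compound 5 h post-seeding, 217-fold diluted from DMSO, then incubated 16 h at 37C.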

Measured: AC50

Sequence of Cellular tumor antigen p53 (Homo sapiens) (P04637 whole entry, looked up): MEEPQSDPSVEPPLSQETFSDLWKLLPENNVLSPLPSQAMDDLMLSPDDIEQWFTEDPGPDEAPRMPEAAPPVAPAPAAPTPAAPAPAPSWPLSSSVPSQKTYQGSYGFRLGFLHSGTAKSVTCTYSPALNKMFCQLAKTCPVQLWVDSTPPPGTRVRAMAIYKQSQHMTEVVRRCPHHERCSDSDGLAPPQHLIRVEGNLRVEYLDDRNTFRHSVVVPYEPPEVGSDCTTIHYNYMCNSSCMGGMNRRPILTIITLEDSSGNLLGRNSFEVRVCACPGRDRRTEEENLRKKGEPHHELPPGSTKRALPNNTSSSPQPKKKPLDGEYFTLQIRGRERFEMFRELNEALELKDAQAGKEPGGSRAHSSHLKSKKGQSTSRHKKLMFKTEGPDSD

COC(=O)CCCC(=O)OC
not listed: [20]
inactive: all other assays above

CC1(C)C(=O)NC(=O)N1CO
not listed: [4] | [6] | [20]
inactive: all other assays above

CCc1nc(N)nc(N)c1-c1ccc(Cl)cc1
active: [1] 66.1 µM | [3] 17.2 µM and 11.8 µM | [4] 58.9 µM and 27 µM | [20] 46.1 µM and 18.5 µM | [6] 18.3 µM and 15.9 µM and 10.4 µM | [8] 15.3 µM | [9] 47.9 µM
inactive: [2] | [3] | [4] | [5] | [7] | [8] | [9] | [10] | [11] | [12] | [15] | [16] | [17] | [18] | [19]

CCCCC(CC)CO (stereo not given)
not listed: [3] | [6] | [19]
inactive: all other assays above

CCCCCCC(CCCCCCCCCCC(=O)OCC(COC(C)=O)OC(C)=O)OC(C)=O (stereo not given)
not listed: [3] | [5] | [6] | [20]
inactive: all other assays above

Cc1ccc(-c2cc(C(F)(F)F)nn2-c2ccc(S(N)(=O)=O)cc2)cc1
active: [1] 74.4 µM | [2] 149 µM
inactive: [10] | [11] | [12] | [13] | [14] | [15] | [17] | [18]

CC(N)=O
not listed: [3] | [4] | [5] | [6] | [7] | [8] | [9] | [20]
inactive: all other assays above

O=C(O)CN(CC(=O)O)CC(=O)O
not listed: [6] | [16]
inactive: all other assays above

O=[Si]=O
not listed: [3] | [4] | [5] | [7] | [8]
inactive: all other assays above

Oc1ccc(O)cc1
active: [3] 72.8 µM and 70 µM | [4] 20.2 µM | [20] 42.5 µM and 61.1 µM and 38.2 µM | [5] 21.4 µM | [6] 47.1 µM and 70.6 µM and 36.2 µM | [8] 17 µM and 35.8 µM and 37.7 µM | [10] 1.77 µM
inactive: [1] | [2] | [3] | [4] | [5] | [7] | [9] | [11] | [12] | [13] | [14] | [15] | [16] | [17] | [18] | [19]

O=C(Oc1ccccc1)c1cccc(C(=O)Oc2ccccc2)c1
not listed: [3] | [4] | [5] | [6] | [7] | [8] | [9] | [20]
inactive: all other assays above

CCC(C)N(C)C(=O)c1cc2ccccc2c(-c2ccccc2Cl)n1 (stereo not given)
active: [11] 20.4 µM | [17] 6.53 µM
inactive: all other assays above

O=C1c2c(O)cccc2Cc2cccc(O)c21
inactive: all assays above

O=C1NC(=O)C(c2ccccc2)(c2ccccc2)N1
not listed: [3] | [4] | [5] | [6] | [7] | [8] | [9] | [20]
inactive: all other assays above

O=C1OC(c2ccc(O)cc2)(c2ccc(O)cc2)c2ccccc21
not listed: [1] | [16] | [18]
inactive: all other assays above
